The record followed here is PubChem BioAssay (Tox21).

For assay [1], the target named is Acetylcholinesterase (Homo sapiens) (UniProt P22303). As to the kind of experiment: Acetylcholinesterase (AChE) small molecule antagonists: colormetric cell-based qHTS assay (AID 1347395). Also: nearly all actives have a fitted effect of over 30% in size. Also: potency is read from the fitted curve at half-maximal effect. In outline: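 Homogeneous whole-cell format. SH-SY5Y cells seeded overnight, dosed with compound (30 min, 37 C, 5% CO2), then given DTNB/acetylthiocholine cocktail for 90 min at 37 C; colorimetric signal.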
(In qHTS, concentration-response curves come from the screen itself.)

Assay [2] shares this target. As to the kind of experiment: Acetylcholinesterase (AChE) small molecule antagonists: enzyme-based qHTS assay (AID 1347397). Also: nearly all actives have a fitted effect of over 55% in size. Also: potency is read from the fitted curve at half-maximal effect. Conditions: Potency: AChE enzyme activity inhibition; outcome: AChE enzyme activity inhibition. A digest of the protocol: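 Colorimetric DTNB readout of acetylthiocholine hydrolysis, 10 min at room temperature, after 30 min room-temperature exposure of 50 mU/mL recombinant human enzyme to compound; DMSO vehicle control.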

For assay [3] the target is unchanged. The assay is described as follows: Acetylcholinesterase (AChE) small molecule antagonists: fluorescence cell-based qHTS assay (AID 1347398). Also: nearly all actives have a fitted effect of over 50% in size. Also: potency is read from the fitted curve at half-maximal effect. Particulars: Potency: AChE activity; outcome: AChE activity. In outline:
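Cellular AChE activity read as thiocholine from acetylthiocholine hydrolysis, detected by Thiolite Green fluorescence at 490/520 nm after 40 min at room temperature. Compounds were pre-incubated 30 min at 37 C on adherent SH-SY5Y cells.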

Assay [4] shares this target. As to the kind of experiment: Acetylcholinesterase (AChE) small molecule antagonists: enzyme-based qHTS assay with human liver microsomes (AID 1347399). Also: nearly all actives have a fitted effect of over 60% in size. Conditions: Potency: qHTS inhibition; outcome: qHTS inhibition. In outline: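 Recombinant human AChE (50 mU/mL in the enzyme mix) and human liver microsomes (0.25 mg/mL final) were preincubated with compound and NADPH (0.25 mg/mL final) for 30 min at 37 C. Acetylthiocholine/DTNB was then added; thiocholine was read colorimetrically after 10 min at room temperature.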

The structures appear in SMILES notation. Unmarked numbers belong to inactive results. Results filed as inconclusive are left out. The source made the active and inactive calls. Calls follow the shape of the full dose curve.
% is scaled to controls: 0 for no effect and ±100 for the full control effect.

Acetylcholinesterase (Homo sapiens), sequence (P22303 whole entry, looked up): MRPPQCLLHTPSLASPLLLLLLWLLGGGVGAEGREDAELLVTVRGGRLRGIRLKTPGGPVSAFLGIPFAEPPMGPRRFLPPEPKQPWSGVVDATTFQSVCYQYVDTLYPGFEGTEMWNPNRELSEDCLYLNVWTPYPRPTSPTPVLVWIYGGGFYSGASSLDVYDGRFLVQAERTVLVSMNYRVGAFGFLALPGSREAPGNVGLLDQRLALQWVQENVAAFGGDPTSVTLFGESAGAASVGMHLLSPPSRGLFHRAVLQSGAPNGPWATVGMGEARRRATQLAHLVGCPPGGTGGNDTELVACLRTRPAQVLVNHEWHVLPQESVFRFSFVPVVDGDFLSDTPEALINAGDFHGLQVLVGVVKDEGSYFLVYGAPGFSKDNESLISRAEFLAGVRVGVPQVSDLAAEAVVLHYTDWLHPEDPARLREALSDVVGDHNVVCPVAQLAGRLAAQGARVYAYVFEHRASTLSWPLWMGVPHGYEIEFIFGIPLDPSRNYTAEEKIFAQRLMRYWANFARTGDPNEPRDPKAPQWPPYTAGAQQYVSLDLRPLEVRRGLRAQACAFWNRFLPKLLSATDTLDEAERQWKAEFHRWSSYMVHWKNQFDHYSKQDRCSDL

Take `O=C(CS)Nc1ccccc1`: the Potency result in assay [1], in assay [2], in assay [3] and in assay [4] was “inactive” in each case.

In the case of `CC(NCCC(c1ccccc1)c1ccccc1)c1ccccc1` (stereo not given), the Potency entry in assay [1], in assay [2], in assay [3] and in assay [4] was “inactive” throughout.

As to `CCN1CCCC(OC(=O)C(c2ccccc2)c2ccccc2)C1` (stereo not given), the Potency entry in assay [1], in assay [2], in assay [3] and in assay [4] was “inactive” in each case.

On to `CS(=O)(=O)OCCCCOS(C)(=O)=O`, for which the Potency result in assay [1], in assay [2], in assay [3] and in assay [4] was “inactive” throughout.

On to `COC(=O)[C@H]1[C@H]2C[C@@H]3c4[nH]c5cc(OC)ccc5c4CCN3C[C@H]2C[C@@H](OC(=O)/C=C/c2ccc(O)c(OC)c2)[C@@H]1OC`, for which the Potency result in assay [1], in assay [2], in assay [3] and in assay [4] was “inactive” throughout.

Consider `OCCNCCO`, for which the Potency entry in assay [1], in assay [2], in assay [3] and in assay [4] was “inactive” in each case.

Take `Clc1cccc(-c2cc(Cl)cc(Cl)c2)c1`: the Potency result in assay [1], in assay [2], in assay [3] and in assay [4] was “inactive” throughout.

As to `COc1cc2c(cc1N)oc1ccccc12`, the Potency entry in assay [1], in assay [2], in assay [3] and in assay [4] was “inactive” each time.

As for `O=c1[nH][nH]c2ccccc12`, the Potency result in assay [1], in assay [2], in assay [3] and in assay [4] was “inactive” throughout.

As to `O=C(O)CCCCCCCCCCCC(=O)O`, the Potency result in assay [1], in assay [2], in assay [3] and in assay [4] was “inactive” each time.

Take `c1ccc2c(c1)ccc1ccccc12`: the Potency entry in assay [1], in assay [2], in assay [3] and in assay [4] was “inactive” each time.

In the case of `CCCCCCC(CCCCCCCCCCC(=O)OCC(COC(C)=O)OC(C)=O)OC(C)=O` (stereo not given), the Potency entry in assay [1], in assay [2], in assay [3] and in assay [4] was “inactive” each time.

As to `C=C(C)C(=O)OCCOP(=O)(O)OCCOC(=O)C(=C)C`, the Potency result in assay [1], in assay [2], in assay [3] and in assay [4] was “inactive” throughout.

In the case of `CCCCCCCCCCCCCCBr`, the Potency entry in assay [1], in assay [2], in assay [3] and in assay [4] was “inactive” each time.

On to `COc1cc(OC)nc(O[C@H](C(=O)O)C(OC)(c2ccccc2)c2ccccc2)n1`, for which the Potency entry in assay [1], in assay [2], in assay [3] and in assay [4] was “inactive” throughout.

Turning to `COC(=O)Nc1nc2ccc(S(=O)c3ccccc3)cc2[nH]1` (stereo not given), the Potency result in assay [1], in assay [2], in assay [3] and in assay [4] was “inactive” throughout.

As to `CN1C[C@H](C(=O)N[C@]2(C)O[C@@]3(O)[C@@H]4CCCN4C(=O)[C@H](Cc4ccccc4)N3C2=O)C[C@@H]2c3cccc4[nH]cc(c34)C[C@H]21`, the Potency in assay [1] is 19.5 µM (active); in assay [2], 30.9 µM (active); in assay [3] it was 8.71 µM (active). For the same compound, the Potency result in assay [4] was “inactive”.

`CCCCCC(C)=O`: the Potency result in assay [1], in assay [2], in assay [3] and in assay [4] was “inactive” in each case.

As for `O=S(=O)(O)c1ccc(O)cc1`, the Potency entry in assay [1], in assay [2], in assay [3] and in assay [4] was “inactive” in each case.

On to `C=C(C)[C@@H]1CCC2=CC(=O)C[C@@H](C)[C@]2(C)C1`, for which the Potency entry in assay [1], in assay [2], in assay [3] and in assay [4] was “inactive” each time.

As for `CCCC/C=C/C=C\C=O`, the Potency entry in assay [1], in assay [2], in assay [3] and in assay [4] was “inactive” in each case.

In the case of `COCCOC(=O)CC#N`, the Potency result in assay [1], in assay [2], in assay [3] and in assay [4] was “inactive” throughout.

Regarding `OCCN(CCO)CCN(CCO)CCO`, the Potency result in assay [1], in assay [2], in assay [3] and in assay [4] was “inactive” each time.

As to `C=CC(=O)OCC(C)OCC(C)OCC(C)OC(=O)C=C` (stereo not given), the Potency entry in assay [1], in assay [2], in assay [3] and in assay [4] was “inactive” in each case.

Regarding `CCc1ccc(CC)cc1`, the Potency entry in assay [1], in assay [2], in assay [3] and in assay [4] was “inactive” in each case.

As to `CC(C)c1ccc(S(=O)(=O)O)cc1`, the Potency entry in assay [1], in assay [2], in assay [3] and in assay [4] was “inactive” throughout.

On to `O=C(O)CCCC[P+](c1ccccc1)(c1ccccc1)c1ccccc1`, for which the Potency result in assay [1], in assay [2], in assay [3] and in assay [4] was “inactive” in each case.

For the compound `Cc1cccc(C(C)(C)C)c1O`, the Potency entry in assay [1], in assay [2], in assay [3] and in assay [4] was “inactive” in each case.

`CNC(=O)c1ccccc1`: the Potency result in assay [1], in assay [2], in assay [3] and in assay [4] was “inactive” each time.

`Cc1ccc(C(C)(C)C)c(O)c1`: the Potency result in assay [1], in assay [2], in assay [3] and in assay [4] was “inactive” each time.

In the case of `CCCNC(=O)NS(=O)(=O)c1ccc(Cl)cc1`, the Potency entry in assay [1], in assay [2], in assay [3] and in assay [4] was “inactive” in each case.

With `CC(C)(O)C(=O)c1ccc(OCCO)cc1`, the Potency entry in assay [1], in assay [2], in assay [3] and in assay [4] was “inactive” throughout.

With `CCc1cccc(CC)c1N(COC)C(=O)CS(=O)(=O)O`, the Potency entry in assay [1], in assay [2], in assay [3] and in assay [4] was “inactive” throughout.

In the case of `CCCCN(CCCC)CCCC`, the Potency result in assay [1], in assay [2], in assay [3] and in assay [4] was “inactive” in each case.

With `O=C(OCC1CO1)C1CCCCC1C(=O)OCC1CO1` (stereo not given), the Potency entry in assay [1], in assay [2], in assay [3] and in assay [4] was “inactive” in each case.

On to `COc1ccc(CCO)cc1`, for which the Potency result in assay [1], in assay [2], in assay [3] and in assay [4] was “inactive” in each case.

For the compound `CCCCNC(=O)NS(=O)(=O)c1ccc(N)cc1`, the Potency result in assay [1], in assay [2], in assay [3] and in assay [4] was “inactive” throughout.

`CCCCC(CC)CN=C(N)NC(N)=NCCCCCCN=C(N)NC(N)=NCC(CC)CCCC` (stereo not given): the Potency result in assay [1] and in assay [4] was “inactive” each time. The values for the Potency in assay [2] and in assay [3] were 17.4 µM (active) and 13.8 µM (active), respectively.

Turning to `CN(C)CCC=C1c2ccccc2CCc2ccccc21`, the Potency entry in assay [1], in assay [2], in assay [3] and in assay [4] was “inactive” throughout.

For the compound `Cc1ccnc2c1NC(=O)c1cccnc1N2C1CC1`, the Potency entry in assay [1], in assay [2], in assay [3] and in assay [4] was “inactive” throughout.

In the case of `C1CCCCC1`, the Potency result in assay [1], in assay [2], in assay [3] and in assay [4] was “inactive” each time.

For the compound `CC(C)(C)C(O)/C=C/c1ccc2c(c1)OCO2` (stereo not given), the Potency entry in assay [1], in assay [2], in assay [3] and in assay [4] was “inactive” throughout.

As for `NC(=O)OCC(COC(N)=O)c1ccccc1`, the Potency result in assay [1], in assay [2], in assay [3] and in assay [4] was “inactive” each time.

With `O=c1[nH]c(=O)c2ccccc2o1`, the Potency result in assay [1], in assay [2], in assay [3] and in assay [4] was “inactive” in each case.

As to `N[C@H]1C(O)O[C@H](CO)[C@H](O)[C@@H]1O` (stereo not given in full), the Potency entry in assay [1], in assay [2], in assay [3] and in assay [4] was “inactive” throughout.

As for `CCCSSCCC`, the Potency entry in assay [1], in assay [2], in assay [3] and in assay [4] was “inactive” each time.

On to `NC=O`, for which the Potency result in assay [1], in assay [2], in assay [3] and in assay [4] was “inactive” in each case.

Consider `Cc1ccc(C(C)C)cc1O`, for which the Potency entry in assay [1], in assay [2], in assay [3] and in assay [4] was “inactive” throughout.

Turning to `CCOC(=O)C(=O)CCCCCCl`, the Potency entry in assay [1], in assay [2], in assay [3] and in assay [4] was “inactive” in each case.

Turning to `O=C(O)c1cc(=O)c2c(OCC(O)COc3cccc4oc(C(=O)O)cc(=O)c34)cccc2o1`, the Potency result in assay [1], in assay [2], in assay [3] and in assay [4] was “inactive” each time.

As for `NC(=O)c1cn(Cc2c(F)cccc2F)nn1`, the Potency result in assay [1], in assay [2], in assay [3] and in assay [4] was “inactive” in each case.

`C#CC1(O)CC[C@H]2[C@@H]3CCC4=CCCC[C@@H]4[C@H]3CC[C@@]21C` (stereo not given in full): the Potency result in assay [1], in assay [2], in assay [3] and in assay [4] was “inactive” throughout.

Regarding `CC[C@H]1OC(=O)[C@H](C)[C@@H](O[C@H]2C[C@@](C)(OC)[C@@H](O)[C@H](C)O2)[C@H](C)[C@@H](O[C@@H]2O[C@H](C)C[C@H](N(C)C)[C@H]2O)[C@](C)(O)C[C@@H](C)C(=O)[C@H](C)[C@@H](O)[C@]1(C)O`, the Potency entry in assay [1], in assay [2], in assay [3] and in assay [4] was “inactive” in each case.

As to `C#CC(O)CCC` (stereo not given), the Potency result in assay [1], in assay [2], in assay [3] and in assay [4] was “inactive” each time.

`CC(=O)Nc1c(I)c(NC(C)=O)c(I)c(C(=O)O)c1I`: the Potency entry in assay [1], in assay [2], in assay [3] and in assay [4] was “inactive” throughout.

On to `CO[Si](CCCOCC1CO1)(OC)OC` (stereo not given), for which the Potency entry in assay [1], in assay [2], in assay [3] and in assay [4] was “inactive” each time.

Turning to `Cc1cccc(N(C)C(=S)Oc2ccc3ccccc3c2)c1`, the Potency entry in assay [1], in assay [2], in assay [3] and in assay [4] was “inactive” throughout.

Take `CCN1CCC[C@H]1CNC(=O)c1c(O)c(Cl)cc(Cl)c1OC`: the Potency result in assay [1], in assay [2], in assay [3] and in assay [4] was “inactive” throughout.

As to `CCOC(=O)NCCOc1ccc(Oc2ccccc2)cc1`, the Potency entry in assay [1], in assay [2], in assay [3] and in assay [4] was “inactive” throughout.

Consider `CC1=CC(=C(c2ccc(N)cc2)c2ccc(N)cc2)C=CC1=N`, for which the activity, negative = inhibition in assay [1] is 0.517% [at 10.5 µM]. Further, the activity change, negative = inhibition was 0.534% [at 10.5 µM] in assay [2], -4.07% [at 10.5 µM] in assay [3] and 0.485% [at 10.5 µM] in assay [4].
